Out of some 2,000 compounds screened, about 250 (12%) were called active. Cut-off read from the data, not from the text of the source: active = hERG blockade below about -20% or above about 20%; inactive = in between. This excerpt belongs to a sample that is enriched for actives.

For this test, the target named is Voltage-gated inwardly rectifying potassium channel KCNH2 (Homo sapiens) (UniProt Q12809). In words: KCNH2 potassium channel function modulators, cell-based (AID 376).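 Note: 0% = buffer alone and 100% = reference blocker.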 Conditions: hERG-expressing cells, channel activity single-concentration screen; concentration not given here. For orientation: Block of hERG is tested as a sign of cardiac risk.
Voltage-gated inwardly rectifying potassium channel KCNH2 (Homo sapiens), sequence (Q12809 whole entry, looked up): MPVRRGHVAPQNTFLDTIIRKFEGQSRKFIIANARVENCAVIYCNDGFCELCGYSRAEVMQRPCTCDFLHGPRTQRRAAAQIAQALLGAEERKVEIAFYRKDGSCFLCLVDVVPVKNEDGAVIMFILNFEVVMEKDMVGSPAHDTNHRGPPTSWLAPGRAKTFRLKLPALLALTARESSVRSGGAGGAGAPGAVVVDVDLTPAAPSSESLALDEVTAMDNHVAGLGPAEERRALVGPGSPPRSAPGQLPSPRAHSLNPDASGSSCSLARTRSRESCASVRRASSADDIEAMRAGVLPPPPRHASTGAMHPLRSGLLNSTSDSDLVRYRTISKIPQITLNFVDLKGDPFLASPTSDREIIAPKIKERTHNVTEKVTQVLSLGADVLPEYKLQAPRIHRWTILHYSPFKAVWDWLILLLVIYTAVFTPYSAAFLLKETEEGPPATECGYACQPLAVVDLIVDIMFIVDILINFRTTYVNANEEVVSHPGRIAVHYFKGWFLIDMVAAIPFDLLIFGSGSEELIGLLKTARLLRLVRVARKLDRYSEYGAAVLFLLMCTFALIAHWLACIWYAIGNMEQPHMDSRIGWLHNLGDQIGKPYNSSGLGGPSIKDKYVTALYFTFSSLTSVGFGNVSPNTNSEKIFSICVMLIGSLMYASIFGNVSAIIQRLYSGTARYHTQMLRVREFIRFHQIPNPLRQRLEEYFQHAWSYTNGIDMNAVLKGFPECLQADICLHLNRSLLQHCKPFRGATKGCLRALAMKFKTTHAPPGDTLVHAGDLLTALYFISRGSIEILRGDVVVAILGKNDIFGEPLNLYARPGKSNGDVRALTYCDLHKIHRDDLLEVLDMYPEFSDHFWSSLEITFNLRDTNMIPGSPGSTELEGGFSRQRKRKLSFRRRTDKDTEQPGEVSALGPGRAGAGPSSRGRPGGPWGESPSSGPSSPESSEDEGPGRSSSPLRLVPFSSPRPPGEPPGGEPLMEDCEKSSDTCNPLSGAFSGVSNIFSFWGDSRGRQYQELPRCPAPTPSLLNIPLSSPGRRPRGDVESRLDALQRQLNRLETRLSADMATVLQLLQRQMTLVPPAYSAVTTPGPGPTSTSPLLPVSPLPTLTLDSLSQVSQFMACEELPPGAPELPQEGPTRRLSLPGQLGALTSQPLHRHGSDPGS
On to `ClC(Cl)(Cl)C(N1CCN(c2ccccc2)CC1)N1CCN(c2ccccc2)CC1`, for which the hERG blockade is 3.84% (inactive).

With `CCOC(=S)SCC(=O)O`, the hERG blockade was 0.925% (inactive).

Regarding `CC(CNC(N)=O)NC(N)=O` (stereo not given), the hERG blockade was 2.5% (inactive).

In the case of `c1ccc2c(c1)-c1ccccc1C2N1CC2CCC(CC2)C1`, the hERG blockade was -7.32% (inactive).

Take `Nc1nc(N)nc(CCCCc2nc(N)nc(N)n2)n1`: the hERG blockade is 8.11% (inactive).

`CC(=NNC(=O)c1ccncc1)c1ccc2ccccc2c1O`: the hERG blockade is -2.47% (inactive).

`c1cc(CNCCN2CCNCC2)ccn1`: the hERG blockade is -17.5% (inactive).

Regarding `O=C(O)c1ccc(C(=O)c2ccccc2)c(C(=O)O)c1`, the hERG blockade is 1.04% (inactive).

As to `C[N+](C)(C)CCN(Cc1cccs1)c1ccccn1`, the hERG blockade was 39.5% (active).

`NC(CSCc1ccccc1)C(=O)O` (stereo not given): the hERG blockade is -2.53% (inactive).

For the compound `CC(C)c1cc(C(F)(F)F)nc(NNc2nc(C(C)C)cc(C(F)(F)F)n2)n1`, the hERG blockade is 7.39% (inactive).

As for `Cc1cc(N)c2cc(OCCOc3ccc4nc(C)cc(N)c4c3)ccc2n1`, the hERG blockade was 38.9% (active).

Turning to `CC(C)c1ccc(C(C(=O)O)=C(O)C(=O)O)cc1`, the hERG blockade is 6.01% (inactive).

On to `CCOc1ccc2nc3cc(N=Nc4ccc(N)nc4N)ccc3c(N)c2c1`, for which the hERG blockade is 19.7% (inactive).

Turning to `COc1cccc(CSCC(=O)O)c1`, the hERG blockade was 3.08% (inactive).

Take `c1ccc([P+](CC[P+](c2ccccc2)(c2ccccc2)c2ccccc2)(c2ccccc2)c2ccccc2)cc1`: the hERG blockade was 11.7% (inactive).

In the case of `CC(C)(COC1CC2CCC1(C)C2(C)C)[N+](=O)[O-]` (stereo not given), the hERG blockade is -4.38% (inactive).

Regarding `Nc1ccn(C2OC(COP(=O)(O)O)C(O)C2O)c(=O)n1` (stereo not given), the hERG blockade is -9.61% (inactive).

In the case of `N=C(N)SCCON1C(=O)c2ccccc2C1=O`, the hERG blockade is -2.21% (inactive).

Consider `NC(CSC(=O)c1ccccc1)C(=O)O` (stereo not given), for which the hERG blockade was 8.51% (inactive).

Take `O=[N+]([O-])c1ccc2c(c1)Cc1cc(N=Cc3ccc4c(c3)OCO4)ccc1-2`: the hERG blockade is -2.54% (inactive).

Regarding `O=C1C(=Cc2ccccc2)C(NC2CCCCC2)c2ccccc21` (stereo not given), the hERG blockade was -0.193% (inactive).

In the case of `CC(=O)OC1CCC2(C)C(=CCC3C2CCC2(C)C(C(C)C(=O)O)CCC32)C1` (stereo not given), the hERG blockade was -4.67% (inactive).

With `NC(=O)c1nnn(Cc2cc(Cl)c(C(=O)c3ccc(Cl)cc3)c(Cl)c2)c1N`, the hERG blockade is 17.3% (inactive).

On to `O=C(O)c1c[nH]c2c(ccc3[nH]cc(C(=O)O)c(=O)c32)c1=O`, for which the hERG blockade was 22.9% (active).

On to `NC(CSCc1ccc(I)cc1)C(=O)O` (stereo not given), for which the hERG blockade was 8.02% (inactive).

With `O=Nc1c(O)[nH]c2ccccc12.O=Nc1c(O)[nH]c2ccccc12.[Cu]`, the hERG blockade is 0.0535% (inactive).

Take `CSc1nnnc2ccccc12`: the hERG blockade is 8.81% (inactive).

With `NC1(C(=O)OCc2ccccc2)CCCC1`, the hERG blockade is 15.7% (inactive).

As to `CCCCNS(=O)(=O)c1n[nH]c(=O)[nH]c1=O`, the hERG blockade was -14.2% (inactive).

In the case of `O=C(O)c1nn(-c2ccc(Cl)cc2)c2c1C(=O)c1ccccc1C2=O`, the hERG blockade is 26% (active).

For `O=C(O)C(Cc1c[nH]c2ccccc12)C(=O)NO` (stereo not given), the hERG blockade is -0.439% (inactive).

In the case of `OC(CC1CCCCN1)c1ccc2c(c1)oc1ccccc12` (stereo not given), the hERG blockade was 4.42% (inactive).

Consider `O=C(O)C1C2C=CC(O2)C1C(=O)Nc1ccccc1` (stereo not given), for which the hERG blockade is -12.4% (inactive).

For the compound `N=C(N)SCC(=O)O`, the hERG blockade was 11% (inactive).

`O=C(O)CCNCC(=O)O`: the hERG blockade is 2.22% (inactive).

As for `CC(C)(C)c1c2c(c(C(C)(C)C)c3c1OCN(Cc1ccccc1)C3)OCN(Cc1ccccc1)C2`, the hERG blockade is 23.8% (active).

On to `NCc1ccc(C(=O)O)cc1`, for which the hERG blockade is -10.8% (inactive).

With `CC(CN(C)C)C(O)(c1ccccc1)c1ccccc1` (stereo not given), the hERG blockade is 7.73% (inactive).

Regarding `Nc1cc(S(=O)(=O)O)cc2ccc(S(=O)(=O)O)cc12`, the hERG blockade was -2.77% (inactive).

Take `Fc1cccc(F)c1C(Nc1nncs1)Nc1nncs1`: the hERG blockade was -2.76% (inactive).

Take `CC(CS(=O)(=O)Cc1ccccc1)C(N)=O` (stereo not given): the hERG blockade is 3.43% (inactive).

`CC(CO)(CO)Nc1ncnc2ccccc12`: the hERG blockade was 2.95% (inactive).

On to `Cc1ccc(S(=O)(=O)NC(C(=O)O)C(C)C)cc1` (stereo not given), for which the hERG blockade is 0.497% (inactive).

On to `NS(=O)(=O)c1ccc(NC(=O)Nc2cccc3ccccc23)cc1`, for which the hERG blockade was 0.23% (inactive).

As for `COc1nc(N)nc2c1ncn2C1CC(O)C(CO)O1` (stereo not given), the hERG blockade is 12% (inactive).

In the case of `Cc1cc(Cl)nc(NC(=O)CSc2ccc(Cl)cc2)n1`, the hERG blockade is -7.4% (inactive).

`CC(=O)C=NCC(=O)O`: the hERG blockade was -0.567% (inactive).

Regarding `C[N+](C)(C)c1cc2c(nn1)Nc1ccccc1S2`, the hERG blockade was 43.5% (active).

`NCOC(=O)Cc1ccc(Br)cc1`: the hERG blockade is -16.9% (inactive).

Consider `NCCCc1ccc2oc3ccccc3c2c1`, for which the hERG blockade is 29.2% (active).

Regarding `Cc1ccc(S(=O)(=O)Nc2ccccc2C=O)cc1`, the hERG blockade is 5.12% (inactive).

As to `Cc1cccc(C(=O)O)c1CC1NCCC2c3ccccc3NC12` (stereo not given), the hERG blockade is 32.1% (active).

In the case of `NC(=O)C1CCCNC1` (stereo not given), the hERG blockade is -2.06% (inactive).

Turning to `Cn1ncc2c(Cl)ncnc21`, the hERG blockade was 12.1% (inactive).

As to `NC(N)=NCC(N)C(=O)O` (stereo not given), the hERG blockade was -1.09% (inactive).

In the case of `C[N+](C)(C)c1ncnc2c1ncn2C1CC(O)C(CO)O1` (stereo not given), the hERG blockade was -5.95% (inactive).

As for `C[N+]1(CC[N+]2(C)CCCC2c2cccnc2)CCCC1c1cccnc1` (stereo not given), the hERG blockade was 23.3% (active).

For `NS(=O)(=O)c1ccc(N=Nc2c(O)c(C(=O)O)cc3ccccc23)cc1`, the hERG blockade is 22.9% (active).

As to `CN(C)CC1CCCC(CN(C)C)C1=O` (stereo not given), the hERG blockade is -6% (inactive).

The record behind these values is PubChem BioAssay AID376 (PDSP, 2006).
